Screening results: PubChem BioAssay, National Center for Advancing Translational Sciences (NCATS)
This is a sample that favours compounds with a hit; in the whole collection about 3% have one here.
GRP78 ERSR act: inducers of ER stress response in human glioma cells; U87-MG GRP78 promoter luciferase reporter, 16 h; Potency, µM, inactives show top-dose activation, actives largely listed as activators; 420,000 compounds, 0.02% hits; note: potency is the fitted concentration of half-maximal effect; series mostly up to about 76 µM; % of control where 0% means no effect; nearly all actives have a fitted effect of over 35% in size
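ERSR induction read as luciferase luminescence (Bright-Glo, 10 min at room temperature) in stably transfected human U87-MG glioma cells exposed to compounds for 16 h, using GRP78 as sensor.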
DRD3 agonist: D3 dopamine receptor (human) agonism; D3R DiscoveRx beta-arrestin cells, luminescence, 90 min; max activation, %; 410,000 compounds, 0.58% hits; in the data active = max activation above about 30%; note: 0% is about no effect
Target sequence (P35462 whole entry, looked up): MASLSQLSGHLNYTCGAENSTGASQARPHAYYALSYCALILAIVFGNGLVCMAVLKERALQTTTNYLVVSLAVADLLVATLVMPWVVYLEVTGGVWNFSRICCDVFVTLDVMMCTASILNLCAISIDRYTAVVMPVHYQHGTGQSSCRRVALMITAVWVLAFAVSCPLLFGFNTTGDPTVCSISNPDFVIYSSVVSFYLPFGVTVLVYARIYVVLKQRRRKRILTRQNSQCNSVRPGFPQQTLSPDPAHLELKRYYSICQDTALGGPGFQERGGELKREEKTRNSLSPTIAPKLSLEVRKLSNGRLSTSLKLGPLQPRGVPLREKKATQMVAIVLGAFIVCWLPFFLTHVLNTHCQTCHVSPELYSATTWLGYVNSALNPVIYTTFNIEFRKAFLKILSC
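Agonist mode: compounds and dopamine controls were applied to plated cells for 90 min at 37 degrees C after an overnight attachment at 1500 cells/well. Luminescent read-out followed 30 - 60 minutes at room temperature with DiscoveRx detection reagent.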
D3 antag: antagonists of human D3 dopamine receptor; P35462; D3R cells, DiscoveRx beta-arrestin luminescence, antagonist mode; hits give low values; max response, negative = inhibition, %; 360,000 compounds, 2.5% hits; in the data active = max response below about -50%; inconclusive = no clear call, values can overlap the other calls; note: % is set by controls: 0 for no effect and ±100 for the full control effect
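Cells plated overnight at 1500 cells/well, then exposed to library compounds with dopamine controls for 90 minutes at 37 degrees C. DiscoveRx reagent added for 30–60 minutes at room temperature; luminescence read, quantitative HTS format.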
Nrf2 ARE act: Nrf2 pathway activation. Potency, µM (series often up to 46.1 µM), without a hit: at the highest dose activation, hits mostly activators. AREc32 ARE-luciferase reporter (MCF7-derived line), luminescence, 24 h. 410,000 compounds, 0.31% hits; note: potency is the fitted concentration of half-maximal effect; % of control where 0% means no effect; nearly all actives have a fitted effect of over 65% in size
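Quantitative high-throughput format: AREc32 reporter cells, 1000 per well, received compound by pin transfer and were incubated 24 hr at 37 deg C, 5% CO2, before Steady-Glo luminescence detection.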
* = called active by the depositor; ? = inconclusive; · = no result given. Unless noted, calls come from the whole dose curve; as a rule, active = well fitted curve in the direction sought with a large enough effect; inconclusive = small, poorly fitted or top-dose-only effect, or another doubt; inactive = no such curve, though single readings can be large; an effect the other way counts as inactive or inconclusive.

SMILES	GRP78 ERSR act	DRD3 agonist	D3 antag	Nrf2 ARE act
O=C(Nc1ccc(-c2nc3cc(Cl)ccc3c(=O)o2)cc1)c1ccco1	-5.3%	8.4	-21.5	0.4%
CSCC[C@H](N)C(=O)N[C@@H](CCCN=C(N)N)C(=O)N[C@@H](CC(C)C)C(=O)N[C@@H](Cc1ccccc1)C(=O)N[C@H](C(=O)O)C(C)C	-4.3%	·	·	·
CC(=O)N(/N=C1\Sc2ccccc2C1=O)c1ccccc1C	3.2%	7.5	-4.2	24.9%
CC(C)(C)n1nnnc1C(c1cc2ccccc2o1)N1CCN(C(=O)OCc2ccccc2)CC1 (centres undefined)	·	-9.7	-62.9*	3.8%
COc1cccc(/C=C/c2ccc3cccc(O)c3n2)c1OC	?	-19.7	-159.8*	?
COc1ccc(NC(=O)c2cc([N+](=O)[O-])ccc2NC(=O)CNCc2ccccn2)c(OC)c1	-2.3%	10.8	-13.1	17.5%
Brc1ccccc1OCCN1CCCC1	-5.5%	-12.2	-61.6*	-0.6%
O=C(NC(=S)Nc1ccc(CN2CCOCC2)cc1)c1ccccc1[N+](=O)[O-]	4.1%	-11.3	-107.2*	0.0%
Clc1ccc(-c2csc3ncnc(Sc4nnnn4C4CC4)c23)cc1	-10.5%	·	·	·
CCCN1CCN(C(=O)c2noc3c2COc2ccc(C)cc2-3)CC1	-0.2%	0.3	-64.3*	3.0%
CCN(CC)CCCNC(=O)Cc1csc2nc(-c3ccc(Cl)cc3)cn12	-2.8%	-4.5	·	12.0%
COC(=O)c1cccc(C(=O)Nc2ccc(F)cc2)n1	-2.4%	-1.5	-62.1*	0.5%
Cc1ccccc1N1CCN(C2CCCN(C(=O)CCC(=O)N(C)C)C2)CC1 (centres undefined)	-2.8%	-3.2	2.6	-1.0%
COc1cc(C=O)ccc1OCCCOc1ccccc1[N+](=O)[O-]	3.7%	3.5	0.1	3.9%
CCn1c(NC(=O)c2ccc(COc3ccc(C)cc3[N+](=O)[O-])o2)nc2ccccc21	-2.1%	36.6*	10.4	-0.4%
COc1ccc(NS(=O)(=O)c2cccc(C(=O)NN=Cc3ccc(OC)cc3OC)c2)cc1	-3.4%	-8.3	-29.7	-0.1%
COc1ccc(-c2nc3scc(CCNS(=O)(=O)c4cccc(C(C)=O)c4)n3n2)cc1	-2.2%	7.3	·	9.3%
COc1cccc2c1C(=O)/C(=C/c1ccc(N(C)C)cc1)C2	2.1%	·	·	·
Cc1ccc(CNC(=O)Cn2c(=O)n(-c3cccc(Cl)c3)c(=O)c3sc4ccccc4c32)cc1	1.0%	5.5	·	-0.8%
Cc1cc(-n2c(C)c3c(C)nnc(C)c3c2C)ccc1N	1.7%	26.9	6.6	0.6%
O=C(OCc1ccccc1)c1cccnc1	-1.0%	-2.1	·	·
CN(C)C(CNC(=O)c1ccc(C2SCCS2)cc1)c1ccccc1 (centres undefined)	14.8%	-25.8	-53.5*	10.2%
CC1(Cc2cccc(C#N)c2)C(=O)Nc2c(Cl)cccc21 (centres undefined)	-2.4%	48.2*	-11.6	0.0%
N=C1/C(=C\c2coc3ccccc3c2=O)C(=O)N=C2SC=CN12	0.3%	1.7	11.6	17.8µM*
CC1=CC(=C(C#N)c2nc3ccccc3s2)C=C(C)N1Cc1ccco1	3.7%	-17.5	-56.2*	-0.4%
SMILES	GRP78 ERSR act	DRD3 agonist	D3 antag	Nrf2 ARE act
CSC(=Nc1ccccc1)N=C(SCc1ccccc1)N(C)C	-13.7%	-13.4	-84.4*	-3.0%
Cc1cc(C=O)cc(C)c1[N+](=O)[O-]	-1.0%	·	·	·
COc1ccc(-c2nc(CCNC(=O)c3c(F)cccc3Cl)cs2)cc1	2.7%	5.4	·	0.2%
C/C=C(\C)C(=O)NCCN1C2=NC[C@H](C)N2C[C@@H]1Cc1ccc(OC)cc1	-2.7%	-7.9	8.8	-0.9%
O=C(Nc1ccc(F)cc1Cl)n1ncc2cc(Cl)ccc21	-1.1%	-5.9	·	7.5%
COc1ccc2cc(CN(CCCN3CCOCC3)Cc3nnnn3C3CCCCC3)c(=O)[nH]c2c1	-3.0%	-35.1	-50.4*	3.2%
COc1cc(=O)n2c(c1C(=O)N(C)Cc1nccs1)CCN(Cc1ccc(F)c(F)c1)CC2	-1.7%	·	·	·
CN(Cc1ccccc1)C(c1ccnc2ccccc12)c1nnnn1-c1ccc2c(c1)OCCO2 (centres undefined)	·	50.2*	-11.1	5.3%
C1=C/C(=C2/C=Cc3ccccc32)c2ccccc2N1	-5.2%	·	·	·
C=CCc1cc(Cl)ccc1OCCNCCCOC	-5.4%	-25.5	-59.1*	0.5%
COc1ccc(C(=O)Nc2cccc(-c3cn4ccsc4n3)c2)c(OC)c1	-1.5%	63.0*	·	2.7%
COC(=O)[C@H](Cc1ccccc1)N(Cc1ccc(C)cc1)S(C)(=O)=O	-2.1%	·	·	·
O=C(CSc1ccc(Cl)cc1)c1ccco1	1.7%	-14.5	-74.4*	-0.3%
CCOC(=O)N1CCN(Cc2ccc3c(c2)CN(C(=O)c2sc(C)nc2C)CCO3)CC1	4.0%	·	·	·
Cc1cc(C)c2c(N)c(C(=O)Nc3cccc(C)c3C)sc2n1	-2.2%	92.0*	-6.8	-0.6%
O=C(CC1SC(=O)N(c2ccccc2)C1=O)Nc1cccc2ccccc12 (centres undefined)	1.8%	8.5	6.1	6.4%
CCOC(=O)C1=C(CN2CCN(c3cccc(OC)c3)CC2)NC(=O)NC1c1ccc(OC)cc1 (centres undefined)	-4.1%	-14.1	·	-0.5%
CC(=O)Oc1ccccc1-c1nc(/C=C/c2ccccc2)no1	-2.5%	4.4	10.7	11.2µM*
Cc1cc(C)cc(C(=O)NCCn2cc(C(=O)N3CCSCC3)nn2)c1	-0.2%	·	·	·
CN(CC(=O)Nc1cc(S(=O)(=O)N2CCCCCC2)ccc1Cl)Cc1ccc2c(c1)OCO2	-4.6%	-21.8	-53.8*	2.1%
CCCCCC1CCNCC1	-4.8%	·	·	·
COc1ccccc1N1CCN(Cc2cn[nH]c2-c2ccc(F)cc2)CC1	4.2%	-32.9	-66.8*	-0.2%
COC(=O)c1c(-c2ccc(Cl)cc2)noc1N1CCN(c2cccc(C(F)(F)F)c2)CC1	-3.7%	95.3*	·	-1.2%
